# Measurements taken from PubChem BioAssay (Tox21).
# Unmarked numbers belong to inactive results. Calls of active or inactive are those of the source. Calls follow the shape of the dose curve; as a rule, active = well fitted curve in the direction sought with a large enough effect in the repeat runs; inconclusive = weak or mixed curves; inactive = flat fitted curve, though single readings scatter.
# Assay: qHTS assay to test for compound auto fluorescence at 535 nm (green) in HEK293 cells (AID 720680)
# Settings: green autofluorescence 485/535 nm; series mostly up to 46 µM; fluorescence, % of fluorescein: at the top concentration
# From the text: U.S. Tox21 Program National Center for Advancing Translational Sciences [NCATS] NIH Chemical Genomics Center [NCGC] U.S. Environmental Protection Agency [EPA] National Institutes of Environmental Health Sciences [NIEHS] National Toxicology Program [NTP] U.S. Food and Drug Administration [FDA] Tox21 Assay Overview: Compound auto fluorescence often interferes with screening of the compound library against various biological targets and signaling pathways. Some of these compounds may have fluorophoric properties. Such properties may interfere with the assay outputs resulting in false positives and/or negatives. To decrease such complications and ensure the compound activities are relevant in terms of biological response, the Tox21 10K compound library was screened for auto fluorescence. From the fluorophores used as reporter signals in our screening assays, the auto fluorescence equivalencies of compounds against three fluorophores have been evaluated: Triamterene, Fluorescein and Rose Bengal sodium for blue, green and red fluorescence, respectively. The fluorescence intensities were measured using Excitation/Emission wavelengths at 405/460nm, 485/535nm and 540/590nm for blue, green and red labels, respectively. This assay includes the green fluorescence data.
# Tox21 Assay Protocol Summary: 2,000 HEK293 cells in 5 uL of culture medium containing 10% dialyzed FBS per well were dispensed into black wall/clear bottom 1536-well plates using a Multidrop Combi Dispenser (Thermo Scientific). The assay plates were incubated for 4-5 hr at 37C to allow cell attachment to the well bottom, followed by the transfer of 23 nL compound or DMSO vehicle by a pintool work station (Kalypsys, San Diego, CA). After the assay plates were incubated overnight at 37C and 5% CO2, fluorescence intensities in the assay plates were measured by an Envision (PerkinElmer, Shelton, CT) plate reader using three labels for measuring blue, green and red fluorescence at […] 460, 535 and 590nm respectively.
# % is scaled to controls: 0 for no effect and ±100 for the full control effect.
SMILES,"fluorescence, % of fluorescein",outcome
O=C(O)c1cc2cc(Cc3cccnc3)ccc2o1,0.0062%,–
C=N[C@@H](C(=O)N[C@@H]1C(=O)N2[C@@H]1SC(C)(C)[C@@H]2C(=O)O)c1ccccc1,-0.0213%,–
COc1cc([C@@H]2c3cc4c(cc3[C@@H](O[C@@H]3O[C@@H]5CO[C@@H](C)O[C@H]5[C@H](O)[C@H]3O)[C@H]3COC(=O)[C@H]23)OCO4)cc(OC)c1O,–,inactive
CCC(O)c1ccccc1 (stereo not given),-0.0166%,–
CO[C@H]1C[C@@H]2CC[C@@H](C)[C@@](O)(O2)C(=O)C(=O)N2CCCC[C@H]2C(=O)O[C@H]([C@H](C)C[C@@H]2CC[C@@H](O)[C@H](OC)C2)CC(=O)[C@H](C)C=C(C)[C@@H](O)[C@@H](OC)C(=O)[C@H](C)C[C@H](C)/C=C/C=CC=C1C,–,inactive
C[C@@H]1C(=O)NC2=Nc3cccc(Cl)c3CN21,-0.132%,–
NC(N)=NCC1COC2(CCCCC2)O1 (stereo not given),0.0031% [at 18.6 µM],–
C[C@]12O[C@H](C[C@]1(O)CO)n1c3ccccc3c3c4c(c5c6ccccc6n2c5c31)CNC4=O,-1.12%,–
NCC(O)CC(=O)O (stereo not given),-0.0179%,–
CCN1CCCC1CNC(=O)c1cc(S(=O)(=O)CC)ccc1OC (stereo not given),–,inactive
Cc1cc(C(=O)NCCc2ccc(S(=O)(=O)NC(=O)NN3CCCCCC3)cc2)no1,0.029%,–
O=C1c2ccccc2CN2C(=O)c3ccccc3CN12,0.0715%,–
CCOC(=O)Cc1ccc(-c2ccccc2)cc1,-0.0638%,–
Cc1onc(-c2c(F)cccc2Cl)c1C(=O)N[C@@H]1C(=O)N2[C@@H]1SC(C)(C)[C@@H]2C(=O)O,–,inactive
CC/C=C\C/C=C\C/C=C\C/C=C\C/C=C\CCCC(=O)O,0.0486%,–
CCCCCCCCCCCC[n+]1ccc2ccccc2c1,0.0381%,–
SC1CCCCC1,-0.0859% [at 95.7 µM],–
C=C1[C@H](CO)[C@@H](O)C[C@@H]1n1cnc2c(=O)[nH]c(N)nc21,-0.0073%,–
CC12CCC(C1)C(C)(C)C2=O (stereo not given),-0.0141%,–
O=C(CCN1CCC(c2ccccc2)C1)c1ccc2c(c1)OCCO2 (stereo not given),0.264%,–

SMILES,"fluorescence, % of fluorescein",outcome
CN(C)CCOc1ccc(/C(=C(/CCCl)c2ccccc2)c2ccccc2)cc1,–,inactive
C=CC[N@@+]12CC[C@@]34c5ccccc5N5/C=C6/[C@H]7C[C@H]8[C@@]9(CC[N@@+]8(CC=C)C/C7=C/CO)c7ccccc7N(/C=C(/[C@@H](C[C@@H]31)/C(=C\CO)C2)[C@H]54)[C@@H]69,0.146% [at 18.6 µM],–
COC(=O)[C@H]1[C@H]2C[C@H]3c4[nH]c5ccccc5c4CCN3C[C@H]2CC[C@@H]1O,0.334%,–
O=C(O)c1ccc(NC2OC[C@@H](O)[C@H](O)[C@H]2O)cc1 (stereo not given in full),-0.0305%,–
CN1CC[C@H](c2c(O)cc(O)c3c(=O)cc(-c4ccccc4Cl)oc23)[C@H](O)C1,-0.174%,–
CC[C@H]1OC(=O)C[C@@H](O)[C@H](C)[C@@H](O[C@@H]2O[C@H](C)[C@@H](O[C@H]3C[C@@](C)(O)[C@@H](O)[C@H](C)O3)[C@H](N(C)C)[C@H]2O)[C@@H](CC=O)C[C@@H](C)C(=O)/C=C/C(C)=C/[C@@H]1CO[C@@H]1O[C@H](C)[C@@H](O)[C@@H](OC)[C@H]1OC,–,inactive
NCCO/C=C/[C@H](N)C(=O)O,0.119%,–
NC(=O)c1cc[n+](CC2=C(C(=O)O)N3C(=O)[C@@H](NC(=O)C(c4ccccc4)S(=O)(=O)[O-])[C@H]3SC2)cc1 (stereo not given in full),0.0708% [at 18.6 µM],–
CCOc1ccc([N+](=O)[O-])cc1,0.002% [at 95.7 µM],–
Nc1nc(NC2CC2)c2ncn([C@@H]3C=C[C@@H](CO)C3)c2n1,0.0017%,–
C/C(=C\C(=O)OCCCCCCCCC(=O)O)C[C@@H]1OC[C@H](C[C@@H]2O[C@H]2[C@@H](C)[C@H](C)O)[C@@H](O)[C@H]1O,-0.0966%,–
O=C1CCC(c2ccc(-n3ccnc3)cc2)=NN1,0.0463%,–
O=C(O)COc1ccccc1/C=N/NC(=O)c1ccncc1,3.5e-05%,–
CN1CCN(c2ccccc2/C=C2\SCCN(c3ccc(Cl)c(Cl)c3)C2=O)CC1,0.0596% [at 91.3 µM],–
Cc1cc(Br)ccc1NC(=O)CCl,0.0055% [at 91.3 µM],–
O=C(O)/C=C/C(=O)Nc1ccc(S(=O)(=O)Nc2nccs2)cc1,0.0783%,–
CSCCC(N)C(=O)O (stereo not given),0.0165%,–
CNCCC=C1c2ccccc2CCc2ccccc21,0.141%,–
CCOc1cc(CC(=O)N[C@@H](CC(C)C)c2ccccc2N2CCCCC2)ccc1C(=O)O,0.0692% [at 18.6 µM],–
CO/N=C(\C(=O)N[C@@H]1C(=O)N2C(C(=O)O)=C(COC(C)=O)CS[C@H]12)c1csc(N)n1 (stereo in doubt),0.0606%,–
